Assay outcomes deposited in PubChem BioAssay by Broad Institute.
Shown is part of a subset that was picked to be rich in hits.
NOMO-1 viab: STK33 inhibitor candidate reducing NOMO-1 cell viability. NOMO-1 AML viability, CellTiter-Glo luminescence, 72 h. inhibition, % (no concentration beside the values). hit rate 7.5% among 37,000; in the data active = inhibition above about 80%
U2OS ROS induce: raises reactive oxygen species in U2OS cancer cells. U2OS ROS induction, H2DCF-DA fluorescence. ROS induction (% of piperlongumine), % at 10 µM. hit rate 2% among 46,000; in the data active = ROS induction above about 79%, passing the limit was not always enough;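 note: 0% = DMSO vehicle median and 100% = reference compound median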
PD-1 reversal: reversal of PD-1 mediated T-cell inhibition. primary human CD4 T cells, PD-L1 beads, CellTiter-Glo 96 h. activation, % (concentration not given with the values). 29,000 tested, under 10 active. AID 2316; call rule not given here;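 note: 0% = median vehicle wells and 100% = positive control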
YB-1 expression: YB-1 expression inhibition; U2OS, qRT-PCR YB-1 vs CDIP delta delta Cp, 16 h; active compounds read high; zero = DMSO, each unit about twofold; delta delta Cp (YB-1 minus CDIP) (concentration not given with the values); hit rate 0.37% among 30,000; AID 434959;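 active = delta delta Cp rounded down to an integer at or above 3, about 3 SD of DMSO wells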;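 note: higher means less YB-1 transcript or more CDIP transcript relative to DMSO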
* = called active by the depositor; · = not tested or not shown.

SMILES	NOMO-1 viab	U2OS ROS induce	PD-1 reversal	YB-1 expression
O=C(/C=C/Sc1ccc(Cl)cc1)c1ccccc1	123*	11	-6	0.21
C[C@@H]1CN([C@H](C)CO)C(=O)Cc2cc(NC(=O)Nc3ccc(C(F)(F)F)cc3)ccc2O[C@@H]1CN(C)Cc1ccc(Cl)c(Cl)c1	79	-2	·	-0.11
C[C@H]1CN([C@@H](C)CO)C(=O)c2cc(NC(=O)Nc3ccc(C(F)(F)F)cc3)ccc2O[C@@H]1CN(C)Cc1ccc2c(c1)OCO2	101*	12	-5	-0.93
COc1ccc(S(=O)(=O)Nc2ccc3c(c2)C(=O)N([C@@H](C)CO)C[C@@H](C)[C@@H](CN(C)Cc2ccc(C(F)(F)F)cc2)O3)cc1	115*	9	1	-0.049
CC1=CCC[C@@H]2[C@](CCc3ccoc3)(C(=O)O)[C@H](C)CC[C@@]12C	26	-11	-1	-0.91
O=C(NCCCN1CCOCC1)NC1(c2ccccc2)CC1	·	-2	·	·
Cc1ccc(CNC(=O)C2CCN(S(C)(=O)=O)CC2)cc1	·	-10	·	·
C[C@H]1CN([C@@H](C)CO)C(=O)c2cccc(NC(=O)Nc3ccc(C(F)(F)F)cc3)c2O[C@@H]1CN(C)C(=O)Nc1ccc2c(c1)OCO2	96*	-3	·	-0.62
COc1ccc(S(=O)(=O)Nc2cccc3c2O[C@H](CN(C)Cc2ccc(Oc4ccccc4)cc2)[C@H](C)CN([C@@H](C)CO)C3=O)cc1	40	110*	-2	0.43
COc1ccc(CN(C)C[C@H]2Oc3ccc(NC(=O)Nc4ccc(F)cc4)cc3C(=O)N([C@@H](C)CO)C[C@H]2C)cc1	16	-4	0	0.17
C[C@@H]1CN([C@H](C)CO)C(=O)Cc2cc(NS(=O)(=O)c3cccs3)ccc2O[C@H]1CN(C)S(C)(=O)=O	11	2	·	0.3
C[C@H](CO)N1C[C@H](C)[C@H](CN(C)Cc2ccc(Oc3ccccc3)cc2)Oc2c(NC(=O)Nc3ccc4c(c3)OCO4)cccc2C1=O	116*	33	-3	0.094
O=[N+]([O-])c1nn(-c2ccccc2)n(O)c1=NC1CCN(Cc2ccccc2)CC1	114*	·	·	·
C[C@@H]1CN([C@@H](C)CO)C(=O)c2cccc(NC(=O)Nc3ccccc3)c2O[C@H]1CN(C)CC1CCCCC1	93*	6	·	-0.26
O=C1O[C@@H](c2ccccc2)[C@@H](c2ccccc2)N2[C@@H](c3ccc(OCCO)cc3)[C@]3(C(=O)Nc4ccc(C#CC5=CCCCC5)cc43)[C@@H](C(=O)O)[C@H]12	·	159*	·	-0.24
O=C(Nc1ccc(NC(=O)c2ccccc2O)cc1)c1ccc(Cl)cc1	-17	4	3	0.12
C[C@@H]1CN([C@H](C)CO)C(=O)Cc2cc(NC(=O)Nc3ccc(C(F)(F)F)cc3)ccc2O[C@H]1CN(C)Cc1ccccc1	65	-12	-4	0.03
CC(=O)N1N=C2c3ccccc3CCC2C1c1cccs1 (configuration not stated)	-7	46	-1	-0.092
COc1ccc(S(=O)(=O)N(C)C[C@H]2Oc3ccc(NC(=O)Nc4ccc(F)cc4)cc3C(=O)N([C@@H](C)CO)C[C@H]2C)cc1	1	8	1	0.12
COc1ccc(NC(=O)Nc2cccc3c2O[C@@H](CN(C)Cc2ccc(C(F)(F)F)cc2)[C@@H](C)CN([C@H](C)CO)C3=O)cc1	45	3	-3	-0.39
Cc1cccc(NC(=O)CNC(=O)OCc2ccccc2)c1	·	-11	·	·
CCOC(=O)CS(=O)(=O)c1nc(-c2ccc(F)cc2)cc(C(F)(F)F)n1	135*	6	-16	·
C[C@@H]1CN([C@@H](C)CO)C(=O)c2cccc(N(C)C)c2O[C@H]1CN(C)Cc1ccc(C(=O)Nc2ccccc2N)cc1	90*	6	-2	-0.49
C[C@@H]1CN([C@H](C)CO)C(=O)c2cccc(NC(=O)Nc3ccc(F)cc3)c2O[C@H]1CN(C)CC1CCCCC1	113*	2	-6	0.1
CN1CCc2cc3c(cc2C2OC(O)c4c(ccc5c4OCO5)C21)OCO3 (configuration not stated)	14	13	1	0.45
SMILES	NOMO-1 viab	U2OS ROS induce	PD-1 reversal	YB-1 expression
C[C@@H]1CCCCO[C@H](CN(C)S(C)(=O)=O)[C@@H](C)CN([C@H](C)CO)C(=O)c2cc(NC(=O)Cc3ccccc3)ccc2O1	-23	5	1	0.014
COc1cc(OC)c(NC(=O)CN2C(=O)c3ccccc3C2=O)cc1Cl	-2	-15	0	·
C[C@@H]1CN([C@@H](C)CO)C(=O)c2cccc(NS(=O)(=O)c3ccccc3)c2O[C@@H]1CN(C)Cc1ccc(Oc2ccccc2)cc1	25	66	-1	-0.54
C[C@@H]1CN([C@H](C)CO)C(=O)c2cc(NS(C)(=O)=O)ccc2O[C@@H]1CN(C)S(=O)(=O)c1ccccc1	20	102*	1	-0.15
C[C@H]1CN([C@@H](C)CO)C(=O)c2cccc(NC(=O)c3ccncc3)c2O[C@H]1CN(C)Cc1ccc(C(=O)Nc2ccccc2N)cc1	36	17	-3	-0.71
C[C@H](CO)N1C[C@H](C)[C@H](CN(C)Cc2ccc(-c3ccccc3)cc2)Oc2ccc(NC(=O)CCCCCC(=O)Nc3ccccc3N)cc2C1=O	65	-4	0	0.41
C[C@@H]1CCCCO[C@@H](CN(C)C(=O)Nc2cccc3ccccc23)[C@@H](C)CN([C@H](C)CO)C(=O)c2cc(NC(=O)Nc3cccc4ccccc34)ccc2O1	19	48	0	-0.34
